# Assays:
# CHO = experiment: % viability of CHO cells (MTT); higher = less toxic; settings: 48 h
# Summary of the method: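 For 48 h, attached CHO cells (10^6 cells/well, 200 µL, seeded the night before) were kept in fresh medium carrying compound at 2 or 20 µM. A colorimetric tetrazolium (MTT) assay then gave survival as percent viability versus untreated cells.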
# HepG2-A16-CD81 = experiment: % inhibition of HepG2 viability (CellTiter-Glo); higher = more toxic; settings: 5 µM
# [1] = system: Plasmodium falciparum NF54 stage IV/V gametocytes; experiment: % inhibition of gametocyte viability (PrestoBlue); higher = more inhibition; settings: 48 h
# Summary of the method: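 Stage IV/V NF54 gametocytes at 2% gametocytaemia and 5% haematocrit (100 µL/well) were treated with compound at 1 or 5 µM and incubated for 48 h at 37 °C under stationary, hypoxic conditions. PrestoBlue (10 µL) was then added for 2 h, and fluorescence at 612 nm was read on 70 µL of transferred supernatant. Percent inhibition of gametocyte viability was normalised to vehicle and kill controls within one run.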
# [2] = system: Plasmodium falciparum NF54 asexual blood stage; experiment: % inhibition of asexual blood stage proliferation (pLDH); higher = more inhibition; settings: 72 h
# Summary of the method: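 Plasmodium falciparum NF54 ring-stage cultures (1% haematocrit, 2% parasitaemia) were incubated with compound at 2 or 20 µM for 72 h at 37 °C under 4% CO2, 3% O2 and 93% N2. Survival was read at 620 nm with the parasite lactate dehydrogenase assay. Results were reported as percent inhibition of asexual proliferation relative to controls.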
# [3] = system: Plasmodium falciparum NF54 stage IV/V gametocytes; experiment: % inhibition of gametocyte viability (ATP bioluminescence); higher = more inhibition; settings: 24 h
# Summary of the method: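 Stage IV/V NF54 gametocytes from density gradients (30,000 per well, 96-well plates) were incubated with compound at 1 or 5 µM for 24 h at 37 °C. A single run supplied percent inhibition of gametocyte viability, based on ATP measured with Promega BacTiter Glo and normalised to control wells.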
# [4] = system: Plasmodium falciparum NF54 stage IV/V gametocytes; experiment: % inhibition of gametocyte viability (luciferase reporter); higher = more inhibition; settings: 48 h
# Summary of the method: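 Compound at 1 or 5 µM was added to stage IV/V NF54-Pfs16-GFP-Luc gametocytes (2% gametocytaemia, 2% haematocrit) and incubated stationary and hypoxic at 37 °C for 48 h. A GloMax-Multi+ reader measured luminescence over 10 s integration on 30 µL lysate plus 30 µL Promega luciferin substrate. Percent inhibition values were normalised to controls within a single run.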
# [5] = system: Plasmodium berghei ANKA liver stage in HepG2-A16-CD81; experiment: % inhibition of liver stage parasite viability (luciferase); higher = more inhibition; settings: 5 µM; 48 h
# Method: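 Single-concentration screen of the MMV Pandemic Response Box. P. falciparum NF54 asexual blood stages: pLDH assay, 72 h at 37 °C, 2 and 20 µM, n=2. Stage IV/V gametocytes (NF54): luciferase reporter (NF54-Pfs16-GFP-Luc, 48 h), ATP bioluminescence (24 h) and PrestoBlue (48 h) at 1 and 5 µM, n=1. P. berghei liver stage (luciferase in HepG2-A16-CD81, 48 h post infection) at 5 µM, n=4. All normalised to DMSO and kill controls as % inhibition.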
# 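Wherever % inhibition of HepG2 viability (CellTiter-Glo) is given: HepG2-A16-CD81 hepatoma cells plated as in the liver-stage assay but without sporozoites, with DMSO wells as negative and 25 µM puromycin as positive control.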
Structure (SMILES),% viability of CHO cells (CHO; 2 µM),% viability of CHO cells (CHO; 20 µM),% inhibition of HepG2 viability (HepG2-A16-CD81),% inhibition of gametocyte viability ([1]; 1 µM),% inhibition of gametocyte viability ([1]; 5 µM),% inhibition of asexual blood stage proliferation ([2]; 2 µM),% inhibition of asexual blood stage proliferation ([2]; 20 µM),% inhibition of gametocyte viability ([3]; 1 µM),% inhibition of gametocyte viability ([3]; 5 µM),% inhibition of gametocyte viability ([4]; 1 µM),% inhibition of gametocyte viability ([4]; 5 µM),% inhibition of liver stage parasite viability [5]
CCc1cc(Nc2cc(=O)n(CCN3CCN(C(=O)c4ccccc4)CC3)c(=O)[nH]2)ccc1C,93.2%,103%,-1.38%,< 0%,23.7%,-6.84%,61.3%,< 0%,< 0%,< 0%,9.16%,10.7%
CN(C)c1[nH]c(=O)ncc1F,111%,104%,11.9%,< 0%,< 0%,-4.48%,8.8%,2.44%,< 0%,< 0%,< 0%,26.1%
COc1ccc(C[C@@H](C)[C@@H](C)Cc2ccc(OC)c(OC)c2)cc1OC,81.9%,77.7%,5.15%,10.5%,23.6%,13.7%,63%,< 0%,< 0%,< 0%,< 0%,4.88%
NS(=O)(=O)c1ccc(NC(=O)NC(c2ccccc2)c2ccccc2)cc1,258%,58.6%,4.57%,< 0%,7.57%,3.15%,82.5%,< 0%,< 0%,< 0%,< 0%,19.3%
CC(=N)N1CC[C@H](SC2=C(C(=O)O)N3C(=O)[C@@H]([C@@H](C)O)[C@H]3C2)C1,85.2%,33.9%,-4.07%,< 0%,< 0%,5.77%,14.6%,< 0%,< 0%,< 0%,0.678%,5.53%
O=C(N[C@H](CCS)C(=O)N[C@H](Cc1ccccc1)C(=O)O)c1cc2ccccc2[nH]1,78.3%,74.3%,-0.7%,< 0%,< 0%,1.01%,7.64%,< 0%,< 0%,< 0%,12%,5.97%
CC(C)c1cc2c(cc1S(=O)(=O)O)[C@@]1(C)CCC[C@@](C)(C(=O)O)[C@@H]1CC2,93.3%,109%,3.51%,43.4%,12.4%,26%,89%,< 0%,< 0%,< 0%,< 0%,38.5%
CCOC(=O)/C=C/[C@H](C[C@@H]1CCNC1=O)NC(=O)[C@@H](CC(=O)[C@@H](NC(=O)c1cc(C)on1)C(C)C)Cc1ccc(F)cc1,124%,129%,2.38%,27.5%,17.3%,16.3%,53.7%,4.33%,< 0%,1.29%,10.2%,-3.33%
Clc1ccc(COC(Cn2ccnc2)c2ccc(Cl)cc2Cl)c(Cl)c1 (centres undefined),89.6%,135%,4.88%,10.1%,< 0%,48.6%,73.4%,< 0%,20.2%,< 0%,22.3%,33.2%
C[C@@H](NC(=O)c1cccc(-c2c[nH]c(-c3cc4ccccc4cn3)n2)c1)c1ccc(F)cc1,91.9%,101%,-1.52%,9.05%,8.49%,21.8%,72.3%,28.5%,83.2%,0.447%,1.09%,29.1%
CCN(CC)CCCC(C)Nc1ccnc2cc(Cl)ccc12 (centres undefined),95.9%,76.9%,8.97%,16.9%,6%,85.8%,99.8%,< 0%,< 0%,29.7%,5.51%,
CCCCC(CC)CNC(=N)NC(=N)NCCCCCCNC(=N)NC(=N)NCC(CC)CCCC (centres undefined),101%,124%,57.5%,44.5%,79.2%,92.1%,87.5%,66.4%,93.8%,98.7%,100%,74%
Fc1ccc2c(/C=C/c3nnn[nH]3)c[nH]c2c1,80.4%,75%,2%,4.4%,18.3%,7.6%,10.8%,< 0%,< 0%,< 0%,4.42%,7.99%
Cc1c[nH]c(=O)nc1NCc1ccccc1,36.1%,22.7%,-0.05%,6.6%,11.5%,22.3%,60.5%,< 0%,< 0%,< 0%,4.07%,
C/C(=N\NC(=O)C1CC1c1ccccc1)c1ccc(NC(=O)c2ccco2)cc1 (centres undefined),101%,69.1%,-5.96%,< 0%,14.5%,18.8%,38.7%,3.34%,< 0%,< 0%,< 0%,13.7%
CCc1nc2ccc(Cl)cn2c1C(=O)NCc1ccc(N2CCC(c3ccc(OC(F)(F)F)cc3)CC2)cc1,91.1%,113%,7.13%,22%,< 0%,31.7%,102%,< 0%,< 0%,4.46%,< 0%,72.1%
COc1ccc2sc3c(c2c1)NC(C)CNC3=O (centres undefined),97.2%,115%,33.6%,< 0%,< 0%,38.3%,40.7%,< 0%,< 0%,0.316%,< 0%,-51.9%
Oc1c(C(Nc2ccccn2)c2ccccc2)ccc2cccnc12 (centres undefined),115%,68.7%,10.2%,49%,26.9%,71.8%,88.8%,< 0%,40.6%,0.252%,33.3%,12.4%
CCc1cc(CCCOc2c(C)cc(-c3noc(C(F)(F)F)n3)cc2C)on1,92.1%,110%,-0.702%,< 0%,< 0%,40.1%,94.3%,7.22%,9.64%,8.61%,13.1%,28.7%

Structure (SMILES),% viability of CHO cells (CHO; 2 µM),% viability of CHO cells (CHO; 20 µM),% inhibition of HepG2 viability (HepG2-A16-CD81),% inhibition of gametocyte viability ([1]; 1 µM),% inhibition of gametocyte viability ([1]; 5 µM),% inhibition of asexual blood stage proliferation ([2]; 2 µM),% inhibition of asexual blood stage proliferation ([2]; 20 µM),% inhibition of gametocyte viability ([3]; 1 µM),% inhibition of gametocyte viability ([3]; 5 µM),% inhibition of gametocyte viability ([4]; 1 µM),% inhibition of gametocyte viability ([4]; 5 µM),% inhibition of liver stage parasite viability [5]
Fc1ccc(-n2cc(Cn3c(-c4cccc(F)c4)nc4ccccc43)nn2)cc1,86.4%,78.7%,-1.61%,< 0%,43.7%,9.59%,83.1%,< 0%,< 0%,< 0%,< 0%,6.9%
Cn1cc(NC(=O)c2cc(NC(=O)c3ccc(/C=C/c4cnc5ccccc5c4)cc3)cn2C)cc1C(=O)NCCN1CCOCC1,34.6%,14.9%,-5.82%,18.3%,55.1%,68.7%,94%,22.3%,15.5%,64.1%,67.1%,85.8%
O=C(/C(=C/c1ccc(Cl)cc1Cl)n1ccnc1)c1ccc(Cl)cc1,108%,113%,-2.24%,38.5%,85.8%,56.2%,75.6%,40.3%,86.2%,80.5%,99.8%,
Nc1cc(N)c2nc(-c3ccccc3)c(Nc3ccc(F)cc3)nc2c1,97.5%,88.4%,12.8%,< 0%,< 0%,91%,92.4%,< 0%,19.7%,< 0%,< 0%,
O=C(O)c1sccc1S(=O)(=O)n1ccc2cc(Br)ccc21,93.4%,97.8%,-1.44%,12.3%,30.7%,49.8%,84.9%,< 0%,< 0%,< 0%,< 0%,
O=S(=O)(Nc1ccc(O)cc1)c1cccc2cccnc12,91.3%,104%,0.07%,< 0%,< 0%,28.2%,52.4%,< 0%,< 0%,< 0%,< 0%,-2.62%
CCCC1(C2CC2)c2cc(Cl)ccc2NC(=O)N1C (centres undefined),60.2%,59.9%,1.91%,< 0%,6.87%,18%,53.6%,< 0%,< 0%,0.472%,< 0%,-13.9%
CC(=O)NC[C@H]1CN(c2ccc(N3CCSCC3)c(F)c2)C(=O)O1,105%,91.5%,4.22%,< 0%,< 0%,37.1%,49.9%,< 0%,< 0%,< 0%,< 0%,
NC(=O)C(c1ccccc1)(c1ccccc1)[C@H]1CCCN(CCc2ccc3c(c2)CCO3)C1,91.2%,-0.304%,1.31%,33.7%,14%,-5.36%,68.4%,< 0%,< 0%,12%,< 0%,
CCC(C)NCC(O)Cn1c2ccc(Cl)cc2c2cc(Cl)ccc21 (centres undefined),112%,1.87%,1.41%,33.3%,87.6%,68.7%,81.8%,6.9%,68.2%,< 0%,91%,
O=C(NN1C(=O)[C@@H]2C3C=CC([C@H]4C[C@@H]34)[C@@H]2C1=O)c1ccc(C(F)(F)F)cc1,97.4%,120%,-2.51%,< 0%,< 0%,4.37%,23%,1.06%,< 0%,< 0%,4.75%,
O=[N+]([O-])c1cn(Cc2nc(O)nc(O)c2Br)cn1,95.9%,109%,-3.1%,9.08%,21.3%,38.7%,55.8%,0.137%,< 0%,< 0%,4.07%,
CCCCCc1ccc(C(=O)NCCn2cc(CCCCCc3cnc(N)[nH]3)nn2)cc1,125%,153%,2.88%,< 0%,63.4%,72.9%,96.5%,< 0%,< 0%,< 0%,< 0%,
COc1cc(NC(=O)CN2C(=O)NC(c3ccccc3)(c3ccccc3)C2=O)cc(OC)c1,91.4%,102%,-3.2%,< 0%,28.9%,-4.55%,7.51%,< 0%,< 0%,< 0%,8.59%,
O=[N+]([O-])c1cn2c(n1)OC[C@@H](OCc1ccc(OC(F)(F)F)cc1)C2,92.7%,84.4%,10.7%,< 0%,< 0%,0.354%,10.1%,< 0%,< 0%,< 0%,3.32%,
COc1ccc(OCc2ccc(COc3c(Cl)cccc3Cl)cc2)c(Cl)c1,99.5%,100%,-5.86%,< 0%,< 0%,21.2%,68.1%,4.45%,< 0%,< 0%,< 0%,
CC(=O)O[C@H]1C[C@@]2(C)[C@@H](C[C@@H](O)[C@H]3[C@@]4(C)CC[C@@H](O)[C@@H](C)[C@@H]4CC[C@@]32C)/C1=C(\CCC=C(C)C)C(=O)O,108%,97.1%,-0.207%,< 0%,2%,1.38%,9.02%,< 0%,< 0%,< 0%,< 0%,
Oc1ccc(NCc2ccccc2OCc2ccccc2)cc1,97.9%,103%,-1.04%,< 0%,< 0%,18.6%,95%,< 0%,< 0%,< 0%,< 0%,
NC(=O)c1cnccn1,96%,75.7%,-2.12%,9.19%,38.1%,38.1%,70.3%,< 0%,< 0%,< 0%,14.8%,
